LMP1 NFkB inh – Epstein-Barr LMP1 NF-kappaB reporter inhibition | LMP1-induced NF-kappaB luciferase reporter cells, luminescence | inhibition, % at 12.5 µM | hit rate 0.69% among 350,000 | AID 504558; in the data active means inhibition above about 41%; inconclusive means no clear call, values can overlap the other calls;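 further: 0% = neutral control wells and 100% = reference inhibitor control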
Shn3 3UTR inh – reduces Shn3 3'UTR luciferase signal in osteoblasts; AID 588674; inhibition, % at 12.5 µM; hit rate 0.52% among 360,000; Clone20 osteoblast Shn3 3'UTR firefly luciferase, 24 h;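 active means mean inhibition of at least 75% with every replicate also reaching 75%; inconclusive means mean inhibition at least 75% but some replicate below; inactive means mean inhibition below 75%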;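 further: 0% = median of neutral control wells and 100% = pilot-screen positive control compound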
TRPM1 prom inh – reduces MITF-dependent TRPM1 promoter luciferase signal. SK-MEL-5 TRPM1 promoter luciferase, 24 h. inhibition, % at 12.5 µM. hit rate 0.83% among 330,000;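 active means mean inhibition across replicates of 60% or more, whatever share of single replicates reaches that level; inconclusive means some that reach 60%, reason not given; inactive means mean inhibition across replicates below 60%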
697 NFkB inh – lowers PMA/ionomycin-induced NF-kB signal in 697 B cells. 697 B-cell NF-kB luciferase reporter, 16 h. inhibition, % at 4 µM. hit rate 0.33% among 330,000. AID 435022; in the data active means inhibition above about 35%
Jurkat NFkB inh – lowers PMA/ionomycin-induced NF-kB signal in Jurkat cells | PMA/ionomycin-induced NF-kB luciferase reporter, luminescence | inhibition, % at 4 µM | hit rate 0.53% among 330,000 | AID 435003; in the data active means inhibition above about 50%
Gli-Sufu block – blocks Gli-Sufu signaling in a luciferase reporter | Sufu-KO-LIGHT fibroblasts, Gli luciferase reporter luminescence | inhibition, % at 5 µM | hit rate 0.74% among 340,000 | AID 588413;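 active means inhibition above about 55%, limit read from the data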;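 further: 0% = DMSO-treated cells and 100% = wells with medium but no cells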
Active calls of the source: *; ? = inconclusive; . = not tested or not shown. Hits are enriched below; roughly 2.3% of the tested compounds scored in any of these assays.

SMILES	LMP1 NFkB inh	Shn3 3UTR inh	TRPM1 prom inh	697 NFkB inh	Jurkat NFkB inh	Gli-Sufu block
CCOC(=O)NC(=S)Nc1ccc(C(C)(C)C)cc1Br	-5	4	-21	-23	-16	4
CNC(=O)c1ccc(-c2cc3onc(-c4ccccc4)c3c(=O)n2C)cc1	-4	-48	-92	-171	-107	-69
CC[C@H]1OC(=O)[C@H](C)[C@@H](O[C@H]2C[C@@](C)(OC)[C@@H](O)[C@H](C)O2)[C@H](C)[C@@H](O[C@@H]2O[C@H](C)C[C@H](N(C)C)[C@H]2O)[C@](C)(O)C[C@@H](C)C(=NOCOCCOC)[C@H](C)[C@@H](O)[C@]1(C)O	54*	4	6	0	5	11
CN(C)CCCN(C(=O)c1ccc(S(=O)(=O)N2CCCC2)cc1)c1nc2ccc(Br)cc2s1	4	-21	83*	3	-9	34
CCCCn1c(N)c(N(CC(C)C)C(=O)C2CCN(C(=O)c3ccc(F)cc3)CC2)c(=O)[nH]c1=O	-4	-11	1	-15	3	-5
CN(C(=O)COC(=O)c1nc(Cl)c(Cl)c(Cl)c1Cl)C1CCS(=O)(=O)C1 (configuration not stated)	-137	65	94*	.	.	-5
COC(=O)c1ccccc1NC1=C/C(=N\S(=O)(=O)c2ccc(C(=O)O)cc2)c2ccccc2C1=O	-14	80	90*	-1	19	5
Cc1ccc(C(=O)N2CCN(c3ccc(NC(=O)c4ccc5c(c4)OCCO5)cc3)CC2)cc1	19	70	47	-16	26	35
CC1CCN(C(C)C(=O)Nc2ccc(S(=O)(=O)N3CCCC3)cc2)CC1 (configuration not stated)	4	-14	-1	4	-10	14
O=C(Cc1ccccc1)NCCS(=O)c1ccc(Cl)cc1 (configuration not stated)	-3	92*	10	18	7	-5
CC(C)N1CCc2c(sc(NC(=O)c3ccc([N+](=O)[O-])o3)c2C(N)=O)C1	2	-62	94*	-8	39	.
COc1ccc(O)c(/C=N/NC(=S)Nc2cccc(S(=O)(=O)N(C)C)c2)c1	9	90*	25	.	.	4
O=C1C=C(N(CCO)Cc2ccccc2)c2ccccc2C1=O	17	-19	106*	.	.	10
CC(=O)NC(c1ccccc1)c1cc([N+](=O)[O-])c2cccnc2c1O (configuration not stated)	2	-11	14	-237	13	-2
CCCn1c(/N=C/c2cc(OC)ccc2O)nc2ccccc21	-18	19	-5	-25	-13	-2
COc1cc(SC)ccc1C(=O)N1CCN(Cc2ccccc2)CC1	19	9	-1	1	9	2
Cc1csc(N=Nc2ccc(N(C)C)cc2)[n+]1[O-]	55*	5	.	.	.	.
CC(C)Nc1ccc(C(CC(N)=O)NC(=O)c2ccccc2)cc1[N+](=O)[O-] (configuration not stated)	0	6	-7	-1	4	7
Oc1c(Cl)cc(Cl)cc1/C=N/Nc1ncc(Br)cn1	?	90*	66*	11	33	51
Cc1c(C#N)c(NC(=O)CCl)n(Cc2ccc(F)cc2)c1C	-45	39	66*	30	4	5
O=C1CC(c2ccccc2)Sc2nc3ccccc3n21 (configuration not stated)	-16	-40	-51	-143	-116	.
COc1ccc(C(=O)Nn2c(SCC(=O)NC3CCCCC3)nc3ccccc3c2=O)cc1	55*	15	25	-176	-97	-15
COc1ccc(C/C(C)=N/NC(=O)c2ccc(C)cc2C)cc1	12	8	-8	2	-14	-2
Nc1nc(=S)[nH]c2c1C1(CCCCC1)Cc1ccccc1-2	-13	90*	10	.	.	5
CC(=O)N(C1=C(N)C(=O)c2ccccc2C1=O)c1ccccc1	-1	25	65*	8	4	-11
SMILES	LMP1 NFkB inh	Shn3 3UTR inh	TRPM1 prom inh	697 NFkB inh	Jurkat NFkB inh	Gli-Sufu block
O=C(c1ccc([N+](=O)[O-])o1)N1CCN(c2nc3c(F)cc(F)cc3s2)CC1	-24	26	79*	4	42	46
Cc1cc(C)n(-c2cccc(Cl)c2C#N)n1	1	.	-13	9	9	15
COc1ccc(/C=N/NC(=O)/C(=C/c2ccccc2)CCO)cc1	0	-16	-2	0	3	-1
O=C(Nc1ccc2oc(-c3cccnc3)nc2c1)c1ccc([N+](=O)[O-])o1	-3	52	71*	.	.	27
CCCN1C/C(=C/c2ccc3c(c2)OCO3)C(=O)/C(=C/c2ccc3c(c2)OCO3)C1	-59	-10	84*	-19	-9	27
CCOc1ccc2c(C)c(Cl)c(=O)oc2c1	64*	-5	2	-4	1	-6
O=C1c2ccccc2C(=O)N1CCN1CCOCC1	-5	1	12	12	4	-2
O=C(Nc1ccc(F)cc1)c1ccccc1F	-13	-54	-78	-13	-30	-39
COc1cc(OC)c(CN2CCc3c([nH]c4ccccc34)C2)cc1Br	75*	19	17	-18	21	18
Fc1ccccc1-c1[nH]ncc1-c1nnnn1-c1ccccc1	-1	.	0	-3	9	-1
N#Cc1cc2ccncc2c2ccccc12	14	10	.	.	.	.
O=C(CCl)Nc1ccccc1Sc1ccc(Cl)cc1	11	41	64*	9	38	3
CC(C)(C)OC(=O)CNC(=O)c1[nH]cnc1C(=O)NC(c1ccccc1)c1ccccc1	-5	1	2	13	-20	4
O=C1C(Cl)=C(NCCCN2CCOCC2)C(=O)c2ccccc21	-12	-5	98*	.	.	3
NNc1nc2sc3c(c2c(=O)n1Cc1ccccc1)CCC3	-9	4	3	13	-19	-6
Cc1nnc(SCC(=O)Nc2ccc3c4c(cccc24)CC3)n1C	-2	6	11	7	7	0
O=C(CN(c1ccc(Br)cc1)S(=O)(=O)c1ccc(Cl)c([N+](=O)[O-])c1)NCC1CCCO1 (configuration not stated)	7	3	85*	.	.	6
CCn1c(=O)c([N+](=O)[O-])c(Cl)c2ccccc21	-4	96*	94*	0	-2	2
Nc1ccc(C(=O)OCC(=O)Nc2cccc(S(=O)(=O)NC3=NCCCCC3)c2)cc1[N+](=O)[O-]	-3	-1	10	-4	-1	4
CCN(CCO)C(=S)Nc1cc(S(=O)(=O)N(C)C)ccc1C	8	13	10	14	-2	0
CCCCCN=Cc1c(C)[nH]n(-c2nc3ccccc3s2)c1=O	51*	-5	20	-59	8	-9
CCOC(=O)c1ccc(NC(=O)c2ccc(C)c(S(=O)(=O)N3CCOCC3)c2)cc1	19	42	69*	-17	49	-12
OC(c1cc(C(F)(F)F)nc2c(C(F)(F)F)cccc12)C1CCCCN1 (configuration not stated)	-15	21	36	-10	15	4

High-throughput results (PubChem BioAssay)
